“And” between values parts separate entries of the source, which are not always exact repeats. Identical values can stand only once. Screen size: about 5,500 compounds; about 2,000 (36%) were called active. Inconclusive results (about 18%) are left out. No stated cut-off is given here; in the data, active means normalized growth mostly below about 0.91 (no sharp cut-off); inconclusive means no clear call, values can overlap the other calls; inactive means mostly above about 0.92. The list shows a part of the results.
Experiment: chemical genetic growth profiling, strain panel (AID 1159580);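 further: tested at 20 µM; growth read once vehicle control cultures reached saturation at 30 °C; 1 = growth at the plate median or of vehicle wells; lower values mean less growth of the strain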
Conditions: S. cerevisiae deletion strains, growth OD

Measured: normalized growth

CC(=O)CCCCn1c(=O)c2c(ncn2C)n(C)c1=O
inactive: locus YAL013W, strain DEP1, hits give low values 1.02 | locus YAL021C, strain ccr4, hits give low values 1.01 | locus YAL026C, strain drs2, hits give low values 1.01 | locus YAL030W, strain snc1, hits give low values 1.01 | locus YAL040C, strain CLN3, hits give low values 1 | locus YBL061C, strain skt5, hits give low values 1.01 | locus YBR009C, strain hhf1, hits give low values 1.02 | locus YBR021W, strain FUR4, hits give low values 0.991 | locus YBR023C, strain chs3, hits give low values 1.01 | locus YBR171W, strain sec66, hits give low values 1.04 | locus YBR229C, strain ROT2, hits give low values 1.02 | locus YBR231C, strain swc5, hits give low values 1.03 | locus YBR279W, strain paf1, hits give low values 1 | locus YCL011C, strain gbp2, hits give low values 1.01 | locus YCL016C, strain dcc1, hits give low values 1.01 | locus YCL029C, strain bik1, hits give low values 1.01 | locus YCL061C, strain MRC1 (second series), hits give low values 1.01 | locus YCL061C, strain MRC1, hits give low values 1.01 | locus YCL069W, strain vba3, hits give low values 1 | locus YCR088W, strain abp1, hits give low values 1.01 | locus YDL005C, strain med2, hits give low values 1.01 | locus YDL035C, strain GPR1, hits give low values 1.01 | locus YDL040C, strain nat1, hits give low values 1.01 | locus YDL074C, strain BRE1, hits give low values 1.04 | locus YDL101C, strain DUN1, hits give low values 1.02 | locus YDL185W, strain tfp1, hits give low values 0.999 | locus YDL192W, strain arf1, hits give low values 1 | locus YDR001C, strain nth1, hits give low values 1.01 | locus YDR069C, strain doa4, hits give low values 1.03 | locus YDR101C, strain arx1, hits give low values 1.01 | locus YDR137W, strain rgp1, hits give low values 1.03 | locus YDR150W, strain NUM1, hits give low values 1.02 and 0.998 | locus YDR159W, strain sac3, hits give low values 1.03 | locus YDR162C, strain NBP2, hits give low values 1.01 | locus YDR195W, strain ref2 1.02 | locus YDR297W, strain sur2, hits give low values 1.01 | locus YDR318W, strain mcm21, hits give low values 0.993 | locus YDR334W, strain swr1, hits give low values 1.02 | locus YDR335W, strain msn5, hits give low values 1.01 | locus YDR363W, strain ESC2, hits give low values 1 | locus YDR388W, hits give low values 0.999 | locus YDR392W, strain spt3, hits give low values 1.02 | locus YDR502C, strain sam2, hits give low values 1.01 | locus YEL003W, strain gim4, hits give low values 1.01 | locus YEL037C, strain rad23, hits give low values 1.01 | locus YEL061C, strain CIN8 (second series), hits give low values 1.01 | locus YEL061C, strain CIN8, hits give low values 1.01 | locus YER002W, strain NOP16, hits give low values 1.03 | locus YER015W, strain faa2, hits give low values 1.02 | locus YER016W, strain bim1, hits give low values 1.01 | locus YER110C, hits give low values 0.992 | locus YER111C, strain swi4, hits give low values 1.03 | locus YER155C, strain BEM2 (second series), hits give low values 1.02 | locus YER155C, strain BEM2, hits give low values 1.01 | locus YER167W, strain BCK2, hits give low values 1 | locus YFR010W, strain ubp6, hits give low values 1.01 | locus YGL078C, strain dbp3, hits give low values 1.01 | locus YGL086W, strain mad1, hits give low values 1.01 | locus YGL167C, strain pmr1, hits give low values 1.02 | locus YGL173C, strain kem1, hits give low values 1.02 | locus YGL227W, strain vid30, hits give low values 1.01 | locus YGL240W, strain doc1, hits give low values 1.03 | locus YGL248W, strain PDE1, hits give low values 1.03 | locus YGL253W, strain hxk2, hits give low values 1.02 | locus YGR078C, strain PAC10, hits give low values 1.02 | locus YGR135W, strain pre9, hits give low values 0.967 | locus YGR229C, strain SMI1, hits give low values 1.02 | locus YGR252W, strain gcn5, hits give low values 0.983 | locus YHR013C, strain ard1, hits give low values 1.04 | locus YHR027C, strain rpn1, hits give low values 1.02 | locus YHR030C, strain SLT2, hits give low values 1.02 and 0.994 | locus YHR079C, strain IRE1 (second series), hits give low values 1.01 | locus YHR079C, strain IRE1, hits give low values 0.99 | locus YHR094C, strain hxt1, hits give low values 0.995 | locus YHR129C, strain ARP1, hits give low values 1.02 | locus YHR142W, strain chs7, hits give low values 1.01 | locus YHR200W, strain rpn10, hits give low values 1 | locus YIL066C, strain RNR3, hits give low values 1.03 | locus YIL073C, strain SPO22, hits give low values 0.971 | locus YIL125W, strain kgd1, hits give low values 0.999 | locus YIR030C, strain dcg1, hits give low values 1.01 | locus YJL092W, strain hpr5, hits give low values 1.01 | locus YJL095W, strain BCK1 (second series), hits give low values 1 | locus YJL095W, strain BCK1, hits give low values 1.03 and 0.986 | locus YJL115W, strain asf1, hits give low values 1.01 | locus YJL129C, strain trk1, hits give low values 1.03 | locus YJL134W, strain LCB3, hits give low values 1 | locus YJL154C, strain vps35, hits give low values 1.01 | locus YJL164C, strain tpk1, hits give low values 1.02 | locus YJL166W, strain qcr8, hits give low values 1.01 | locus YJL168C, strain set2, hits give low values 0.99 | locus YJL187C, strain SWE1 (second series), hits give low values 1.03 | locus YJL187C, strain SWE1, hits give low values 1.01 | locus YJR043C, strain POL32, hits give low values 1.04
